Source: PubChem BioAssay
Yeast superoxide: yeast age-related superoxide inhibition as caloric restriction mimetic | 330,000 tested, 0.18% active | AID 2690 | S. cerevisiae aged cells, superoxide DHE fluorescence; stronger effect = lower value | superoxide response (% of plate mean), % at 10 µM;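 active = superoxide response under a set limit, about three screen SD below normal, cut at about 65% in these data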;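 note: yeast aged for seven days with compound at 30 °C before DHE staining; 100% = average MFI of all compound-treated wells on the plate with controls excluded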
tim10-1 inh: tim10-1 yeast growth inhibition. S. cerevisiae tim10-1 ts strain growth, BacTiter-Glo, 24 h. 330,000 tested, 2.2% active. inhibition, % at 20 µM. AID 463190;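 active = inhibition of at least 40%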;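 note: mutant grown at 25 °C; 0% = DMSO wells with yeast and 100% = wells holding no yeast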
NALP3 yeast inh: NALP3 inhibition in yeast. Yeast reconstituted NLRP3/ASC/caspase-1, beta-gal luminescence, 24 h. inhibition, % at 10 µM. 330,000 tested, 0.39% active;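 active = inhibition of 50% or more; inactive = inhibition below 50%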;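 note: plate controls were induced DMSO wells for no effect and uninduced yeast grown without galactose for full effect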
TIM10 inh: TIM10 yeast growth inhibition. 330,000 tested, 1.4% active. S. cerevisiae TIM10 strain growth, BacTiter-Glo luminescence, 24 h. inhibition, % at 10 µM;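 active = inhibition of 40% or more at the single tested concentration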;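 note: wild-type TIM10 isogenic control strain grown at permissive 25 °C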
tim23-1 inh: inhibits growth of tim23-1 mutant yeast; inhibition, % at 20 µM; 330,000 tested, 1.3% active; AID 463212; S. cerevisiae tim23-1 growth, BacTiter-Glo luminescence, 24 h;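 active = growth inhibition of the mutant yeast at or above 50%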;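 note: temperature-sensitive mutant grown at 25 °C; plate controls were DMSO-treated mutant yeast for no effect and medium wells lacking yeast for full effect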
tim10-1 conf: tim10-1 yeast growth inhibition, confirmed; shares compounds with tim10-1 inh; S. cerevisiae tim10-1 ts strain growth, BacTiter-Glo, 24 h; inhibition, % at 20 µM; 7,400 tested, 56% active; AID 463213;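 active = inhibition of yeast growth at or above a set limit in either of two repeat tests at 20 µM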;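 note: tim10-1 mutant grown at permissive 25 °C to find synthetic lethal compounds; 0% = DMSO yeast wells and 100% = medium wells without yeast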
TIM10 conf: confirmation of TIM10 yeast growth inhibitors. shares compounds with TIM10 inh. S. cerevisiae tim10 strain growth, BacTiter-Glo luminescence, 24 h. inhibition, % at 10 µM. 4,600 tested, 63% active. AID 463215;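 active = inhibition of yeast growth at or above a set limit in either of two replicates at 10 µM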;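 note: this counterscreen used the strain with wild-type TIM10; 0% = yeast with DMSO and 100% = medium wells lacking yeast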
An asterisk follows results filed as active; . = no result given. Only some compounds are listed: those with a hit (about 3.8% of all), similar ones and a draw of the others.

SMILES	Yeast superoxide	tim10-1 inh	NALP3 yeast inh	TIM10 inh	tim23-1 inh	tim10-1 conf	TIM10 conf
COC(=O)c1cc(OC)c(OC)cc1NC(=S)N1CCN(c2ccccn2)CC1	93	29	6	23	8	.	.
COc1cc(C(=O)N/N=C/c2coc3ccccc3c2=O)cc(OC)c1OC	95	20	3	9	33	.	.
Cc1ccc(C(=O)Oc2oc(-c3ccccc3)nc2C=Nc2ccc(N(C)C)cc2)cc1	72	26	18	3	19	.	.
Cc1cc(C(=O)NCC23CC4CC(CC(C4)C2)C3)c(C)o1	93	45*	26	40*	45	27	34*
Cc1nn(-c2ccc(F)cc2)c(C)c1NS(=O)(=O)c1ccc(Cl)cc1	106	48*	6	51*	48	40*	22
COc1ccc(NC(=O)CCC(=O)c2cccs2)cc1S(=O)(=O)Nc1ccccc1Cl	106	34	14	14	11	.	.
Cc1ccc(C(=O)N2CCN(c3ccc([N+](=O)[O-])cc3)CC2)o1	101	24	36	1	25	.	.
O=C(Cc1cccs1)Nc1nc(-c2ccc(F)cc2F)cs1	116	41*	37	52*	41	34*	41*
O=C1Nc2ccccc2/C1=C/c1cccnc1	96	49*	-2	51*	40	36*	32*
CC(C)(C)c1cc(C(=O)N/N=C/c2ccc(F)cc2)n(-c2ccccc2)n1	92	51*	1	45*	46	34*	24
CCOc1ccc(CCNC(=O)CCS(=O)(=O)c2ccc(Cl)cc2)cc1OCC	112	19	8	8	22	.	.
O=C(C1CC=CCC1)N1CCN(S(=O)(=O)c2ccc(F)cc2)CC1 (configuration not stated)	.	11	0	13	5	.	.
COc1cccc(Nc2nc(-c3cccs3)nc3ccccc23)c1	96	53*	11	48*	34	36*	45*
Cc1cc(C)cc(NC(=S)NCc2cccs2)c1	99	25	0	7	37	.	.
Cc1ccc(NC(=O)Cn2sc3nc(C)cc(C)c3c2=O)c(Cl)c1	99	86*	18	81*	15	92*	96*
COc1cccc(N2CCN(CC(=O)Nc3nc4c(s3)CC(C)CC4)CC2)c1 (configuration not stated)	82	40*	8	40*	37	20	29
CCOC(=O)C1(CCCc2ccccc2)CCN(Cc2cnn(C)c2)CC1	106	-12	25	-11	-3	.	.
O=C(CSCc1ccccc1Cl)Nc1ccc2c(c1)OCCO2	102	44*	24	48*	44	36*	8
COc1ccc(S(=O)(=O)N2CCC3(CC2)OCCN3S(=O)(=O)c2ccc(OC)cc2)cc1	103	-6	1	12	7	.	.
CC1CCC(NC(=O)Nc2cccs2)CC1 (configuration not stated)	102	54*	5	60*	37	73*	46*
O=[N+]([O-])c1nn(-c2ccc3c(c2)OCCO3)n(O)c1=NC1CCCCC1	99	56*	16	49*	46	46*	43*
O=c1c2cc(F)ccc2sn1-c1ccccc1	126	45*	18	47*	38	56*	77*
Cc1cccc(NC(=S)NNC(=O)c2cc3c(s2)CCC(C)C3)c1C (configuration not stated)	137	59*	-5	51*	30	39*	32*
O=C(NC1CCCCCC1)c1cc(S(=O)(=O)N2CCCCC2)ccc1N1CCOCC1	99	23	16	20	8	.	.
CC(C)CCN1C(=O)c2ccc(C(=O)N3CCCCC3)cc2C1=O	91	10	6	7	4	.	.
SMILES	Yeast superoxide	tim10-1 inh	NALP3 yeast inh	TIM10 inh	tim23-1 inh	tim10-1 conf	TIM10 conf
Cc1cccc(C(=O)NC2CCN(C(=O)Nc3ccc(F)cc3)CC2)c1	90	-5	12	-12	8	.	.
Nc1cc(OC(=O)c2cccs2)nn1S(=O)(=O)c1ccc(F)cc1	90	41*	4	53*	44	31*	23
CCOC(=O)C1=C(COC(=O)COc2ccc(C(=O)CC)cc2)NC(=O)NC1C (configuration not stated)	98	1	18	-3	-11	.	.
Cc1nc(NC(=O)/C=C/c2ccccc2)n[nH]1	107	60*	17	61*	44	59*	53*
O=C(Nc1ccc(NC(=O)c2ccc([N+](=O)[O-])o2)cc1Cl)c1ccco1	108	-6	12	26	47	.	.
O=C(Nc1ccc2c(c1)OCO2)C1CCCCN1S(=O)(=O)c1ccccc1 (configuration not stated)	108	30	10	20	38	.	.
CN(CCCNC(=O)c1cc2c(Cl)nc3ccccc3c2s1)Cc1ccccc1	91	53*	29	43*	11	41*	44*
COc1ccc2[nH]cc(S(=O)(=O)c3ccc(C)cc3)c2c1	101	0	-2	13	15	.	.
Cc1cc2c3c(c1)C(C)CC(C)(C)N3C(=O)C2=C(C#N)C#N (configuration not stated)	102	57*	14	59*	-44	46*	49*
O=C(NNc1nc(Nc2ccccc2)nc(N2CCOCC2)n1)Nc1ccc(Cl)cc1	100	27	-5	16	27	.	.
COc1cccc2oc(-c3ccco3)cc(=O)c12	106	45*	1	47*	41	26	40*
O=c1c2ccccc2sn1-c1ccccc1	105	86*	30	58*	32	51*	97*
CCOC(=O)c1c(C)[nH]c(C)c1C(=O)COC(=O)c1ccc([N+](=O)[O-])s1	154	-25	10	-66	1	.	.
CN1CCN(C(=O)CCN2C(=O)/C(=C/c3ccccc3Cl)SC2=S)CC1	97	44*	13	44*	40	24	28
CC(C)C(C(=O)N1CCN(Cc2ccccc2)CC1)c1ccccc1 (configuration not stated)	94	50*	-31	32	35	35*	.
O=C(Nc1nc2ccc(Cl)cc2s1)C1CC1	91	41*	-11	46*	33	43*	46*
Cc1ccc(CSCC(=O)N2CCN(Cc3ccc4c(c3)OCO4)CC2)cc1	106	57*	9	41*	39	41*	-24
C(=N\Nc1nc2ccccc2[nH]1)/c1ccccc1	92	15	7	28	-1	.	.
